PRC2 inh: inhibitors of human EZH2/PRC2 methyltransferase | PRC2 H3K27 methylation, DELFIA TRF, 1 h | inhibition, % at 12.5 µM | 57,000 compounds, 0.35% hits | AID 651548;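 active means mean inhibition of replicates at least 50% and every single replicate also reaching 50%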;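 further: dimethyl H3K27 on biotinylated H3 21-44 peptide detected by antibody; plate controls were median neutral control wells for no effect and median positive control wells for full effect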
Target sequence (Q15910 whole entry, looked up): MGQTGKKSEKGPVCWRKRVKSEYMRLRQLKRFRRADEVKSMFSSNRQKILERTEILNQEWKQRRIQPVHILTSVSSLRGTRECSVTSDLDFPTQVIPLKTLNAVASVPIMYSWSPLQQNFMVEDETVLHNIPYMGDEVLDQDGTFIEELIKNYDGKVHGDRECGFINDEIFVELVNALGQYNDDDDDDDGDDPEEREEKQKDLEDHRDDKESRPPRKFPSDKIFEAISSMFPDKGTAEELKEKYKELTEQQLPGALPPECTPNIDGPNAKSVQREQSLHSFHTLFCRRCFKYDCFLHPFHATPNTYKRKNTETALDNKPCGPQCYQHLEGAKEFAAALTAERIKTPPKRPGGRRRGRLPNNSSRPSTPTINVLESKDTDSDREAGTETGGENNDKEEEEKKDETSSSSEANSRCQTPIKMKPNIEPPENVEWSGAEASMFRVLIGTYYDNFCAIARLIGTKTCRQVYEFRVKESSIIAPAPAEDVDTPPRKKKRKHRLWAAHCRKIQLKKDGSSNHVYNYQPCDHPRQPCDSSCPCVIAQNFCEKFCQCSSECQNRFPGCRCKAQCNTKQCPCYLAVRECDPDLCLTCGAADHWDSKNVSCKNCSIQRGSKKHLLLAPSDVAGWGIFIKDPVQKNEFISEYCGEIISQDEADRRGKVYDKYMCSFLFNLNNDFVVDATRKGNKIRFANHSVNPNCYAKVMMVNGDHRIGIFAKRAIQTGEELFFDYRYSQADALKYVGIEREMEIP
The depositor's hits bear a star. The full list was thinned out, with hits kept by preference.

SMILES	PRC2 inh
O=C(NCC[C@H]1CC[C@H](NC(=O)c2ccc3c(c2)OCO3)[C@H](CO)O1)Nc1cc(F)ccc1F	-8
C[C@@H]1CN([C@H](C)CO)C(=O)CCCn2cc(nn2)CO[C@@H]1CN(C)C(=O)Nc1ccc(F)cc1	1
C[C@H](CO)N1C[C@H](C)[C@H](CN(C)CC2CC2)Oc2c(NC(=O)C3CC3)cccc2C1=O	2
C[C@H]1CN([C@@H](C)CO)C(=O)Cc2cc(NS(C)(=O)=O)ccc2O[C@H]1CN(C)Cc1ccncc1	4
Cc1c(N(CC(=O)O)S(=O)(=O)c2ccccc2)c(=O)n(-c2ccccc2)n1C	-1
COc1ccccc1NC(=O)N(C)C[C@@H]1OCc2cn(nn2)CCCC(=O)N([C@@H](C)CO)C[C@H]1C	3
C[C@@H]1O[C@@H](O[C@H]2[C@@H]3C=CO[C@@H](O[C@@H]4O[C@H](CO)[C@@H](O)[C@H](O)[C@H]4O)[C@@H]3[C@@]3(CO)O[C@@H]23)[C@H](OC(=O)/C=C/c2ccc(O)c(O)c2)[C@H](O)[C@H]1O	18
O=[N+]([O-])c1cccc(S(=O)(=O)NCCOc2cccc3cccnc23)c1	-5
C=CCOC(=O)C1=C[C@H](c2coc3ccccc3c2=O)C[C@H](OCc2ccc(CO)cc2)O1	0
CO[C@H](CN(C)S(=O)(=O)c1ccc(C)cc1)[C@H](C)CN(Cc1ccccc1Cl)[C@@H](C)CO	42
CO[C@@H]1CN(C)C(=O)c2cc(NS(C)(=O)=O)ccc2OC[C@H](C)N(Cc2cccnc2)C[C@@H]1C	-5
CC1(C)CC[C@]2(C(=O)O[C@@H]3O[C@H](CO)[C@@H](O)[C@H](O)[C@H]3O)CC[C@]3(C)C(=CCC4[C@@]5(C)C[C@@H](O)[C@H](O)C(C)(C)C5CC[C@]43C)C2[C@@H]1O (some centres not stated)	68*
CCC(=O)Nc1ccc2c(c1)OC[C@H](C)N(CC1CC1)C[C@@H](C)[C@@H](OC)CN(C)C2=O	0
COc1cccc(C#Cc2cnc3c(c2)C(=O)N([C@H](C)CO)C[C@@H](C)[C@H](CN(C)C(=O)C2CCCCC2)O3)c1	95*
CCOc1ccccc1NC(=O)NCc1cccnc1	0
Cc1cccc(OCC(=O)Nc2cccc(C(=O)Nc3ccccc3C(=O)O)c2)c1	42
C[C@@H](NC(=O)C[C@H]1C=C[C@H](NC(=O)Nc2ccc3c(c2)OCO3)[C@@H](CO)O1)c1ccccc1	-11
CCCC(=O)Nc1ccc2c(c1)OC[C@H](C)N(CCc1ccccc1)C[C@@H](C)[C@H](OC)CN(C)C2=O	3
O=C(CCN1CCCCC1)N[C@H]1CC[C@@H](CCn2cc(-c3ccc(F)cc3)nn2)O[C@H]1CO	-4
Cc1ccnc(NS(=O)(=O)c2ccc(NC(=O)c3csc(C)c3)cc2)n1	-15
O=C(O)CCCCCCC(=O)Nc1ccc(C2CC(CSc3nc(-c4ccccc4)c(-c4ccccc4)o3)OC(c3ccccc3)O2)cc1 (configuration not stated)	92*
O=C(COc1ccccc1)Nc1ccc2oc(-c3cccc(Cl)c3)nc2c1	1
NS(=O)(=O)c1ccc(NC(=O)CSc2ncnc3sc4c(c23)CCCCC4)cc1	-2
CCC(=O)N[C@H]1CC[C@@H](CCNC(=O)Nc2ccc(C(F)(F)F)cc2)O[C@H]1CO	22
O=C1c2ccccc2S(=O)(=O)N1CCCCN1CCN(c2ncccn2)CC1	-10
SMILES	PRC2 inh
O=c1cc(-c2ccc(O)cc2)oc2cc(O[C@@H]3O[C@H](CO)[C@@H](O)[C@H](O)[C@H]3O[C@@H]3OC[C@](O)(CO)[C@H]3O)cc(O)c12	-11
COc1c(O)cc2c(c1O)[C@H]1O[C@H](CO)[C@@H](O)[C@H](O)[C@@H]1OC2=O	8
CC(=O)Nc1ccc(NC(=O)CN(C)S(=O)(=O)c2ccc(Cl)cc2)cc1	-4
COc1cc(C2OC[C@@H]3[C@@H](c4cc(OC)c(O)c(OC)c4)OC[C@H]23)cc(OC)c1O (some centres not stated)	-27
CCOc1ccc2nc(NS(=O)(=O)c3ccc(C)c([N+](=O)[O-])c3)sc2c1	51*
COc1cc(C[C@H]2CO[C@H](c3ccc(O[C@@H]4O[C@H](CO)[C@@H](O)[C@H](O)[C@H]4O)c(OC)c3)[C@H]2CO)ccc1O	100*
O=C(NCC[C@@H]1CC[C@@H](NS(=O)(=O)c2cccc(F)c2)[C@H](CO)O1)Nc1cc(F)ccc1F	33
C[C@@H]1O[C@@H](O[C@@H]2[C@@H](O)[C@H](OCCc3ccc(O)c(O)c3)O[C@H](CO[C@@H]3OC[C@](O)(CO)[C@H]3O)[C@H]2OC(=O)/C=C/c2ccc(O)c(O)c2)[C@H](O[C@@H]2OC[C@H](O)[C@H](O)[C@H]2O)[C@H](O)[C@H]1O	68*
C[C@@H]1CN([C@H](C)CO)C(=O)Cc2cc(NC(=O)Nc3ccc(C(F)(F)F)cc3)ccc2O[C@@H]1CN(C)Cc1ccccc1	-7
C[C@H](O)C#Cc1cnc2c(c1)C(=O)N([C@@H](C)CO)C[C@@H](C)[C@@H](CN(C)C(=O)Nc1ccc(C(F)(F)F)cc1)O2	3
Cc1ccc(-c2ccc3c(c2)O[C@H](CN(C)Cc2ccc(C(=O)O)cc2)[C@@H](C)CN([C@@H](C)CO)S3(=O)=O)cc1	44
CC(=O)N(C)c1ccc(OCC(O)Cn2c3ccc(Cl)cc3c3cc(Cl)ccc32)cc1 (configuration not stated)	4
CO[C@H]1CN(C)C(=O)c2ccc(NC(=O)C3CC3)cc2OC[C@H](C)N(C(=O)c2ccccc2F)C[C@H]1C	-2
CCOC(=O)c1ccc(NC(=O)CC2NC3CCCCC3NC2=O)cc1 (configuration not stated)	-29
CC(C)(C)c1ccc(OCC(=O)Nc2ccc(C(=O)Nc3ccccc3C(=O)O)cc2)cc1	64*
C[C@H](CO)N1C[C@H](C)[C@@H](CN(C)CC2CCCCC2)Oc2c(NC(=O)Nc3ccc4c(c3)OCO4)cccc2C1=O	-5
O=C(CSc1n[nH]c(-c2ccc(Cl)cc2Cl)n1)Nc1ccccc1F	-5
COc1ccc(CCc2cc(OC)cc(=O)o2)cc1	52*
O=c1c(O)c(-c2cc(O)c(O)c(O)c2)oc2cc(O)cc(O)c12	93*
C=CC[C@]1(C(=O)OC)N=C(c2ccc(OCCCO)cc2)O[C@H]1c1ccccc1CN=[N+]=[N-]	15
CC(C)c1onc(-c2c(Cl)cccc2Cl)c1COc1ccc(/C=C/c2cccc(C(=O)O)c2)c(Cl)c1	73*
O=C1O[C@@H](c2ccccc2)[C@@H](c2ccccc2)N2[C@@H](c3ccc(OCCO)cc3)[C@]3(C(=O)Nc4ccc(C#CCCO)cc43)[C@@H](C(=O)N3CCCCCCC3)[C@H]12	-27
Cc1cc(Oc2ccccc2)nc(SCC(N)=O)n1	0
COc1ccc(-c2nc(SCC(=O)Nc3cccc(Br)c3)n[nH]2)cc1	2
CO[C@@H]1CN(C)C(=O)c2cc(NC(=O)C3CCOCC3)ccc2OC[C@H](C)NC[C@@H]1C	-12
COc1ccc(-c2cc(=O)c3c(O)c(OC)c(O[C@H]4O[C@H](CO[C@@H]5O[C@@H](C)[C@H](O)[C@@H](O)[C@H]5O)[C@@H](O)[C@H](O)[C@H]4O)cc3o2)cc1	-1
CC(=O)N(Cc1ccc(C(C)C)cc1)c1ccc2oc(-c3ccccc3)nc2c1	58*
C[C@@H]1CN([C@H](C)CO)S(=O)(=O)c2ccc(Br)cc2O[C@H]1CN(C)Cc1cccc(C(=O)O)c1	1
COC(=O)CCCCCCC(=O)N/N=C/c1cccc(OCCO)c1	6

Assay outcomes from PubChem BioAssay.
